# Experimental data reported in the supplement of paper PMC8728848.
# Many of the other results were omitted from the sample, so the strongest signals are more common in it than they were.
# B1: Gal 8 (Mus musculus), Q9JL15 (protein)
# chain: MGGSHHHHHHGMASMLSLNNLQNIIYNPIIPYVGTITEQLKPGSLIVIRGHVPKDSERFQVDFQLGNSLKPRADVAFHFNPHFKRSSCIVCNTLTQEKWGWEEITYDMPFRKEKSFEIVFMVLKNKFQVAVNGRHVLLYAHRISPEQIDTVGIYGKVNIHSIGFRFSSASALPHTLGDLQSMETSALGLTQINRENIQKPGKLQLSLPFEARLNASMGPGRTVVIKGEVNTNARSFNVDLVAGKTRDIALHLNPHLNVKAFVRNSFLQDAWGEEERNITCFPFSSGMYFEMIIYCDVREFKVAINGVHSLEYKHRFKDLSSIDTLSVDGDIRLLDVRSW
# Legend:
# Test in all cases: glycan array binding signal (z-score within array); higher = stronger binding
# Conditions in all cases: glycan notation: IUPAC condensed, linker removed; mutation: R82H, R255H
# [1] = molecular target: Gal(b1-4)GlcNAc(b1-3)Gal(b1-4)GlcNAc(b1-3)[Gal(b1-4)GlcNAc(b1-3)Gal(b1-4)GlcNAc(b1-6)]GalNAc
# Outline: (§1)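 The Consortium for Functional Glycomics database supplied 3228 glycan arrays, of which those lacking an available protein sequence were dropped. The binding signal, a within-array Z-score, was averaged across arrays of the same protein sequence and across linkers. Negative scores can be read as non-binding.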
# [2] = molecular target: Gal4S(b1-4)GlcNAc
# Outline: as §1
# [3] = molecular target: Gal6S(b1-3)GlcNAc6S
# Outline: as §1
# [4] = molecular target: GalNAc(a1-3)GalNAc(b1-3)Gal(a1-4)Gal(b1-4)Glc
# Outline: as §1
# [5] = molecular target: GalNAc(b1-3)GalNAc
# Outline: as §1
# [6] = molecular target: GalNAc(b1-4)GlcNAc
# Outline: as §1
# [7] = molecular target: GalNAc(b1-4)GlcNAc(b1-3)GalNAc(b1-4)GlcNAc
# Outline: as §1
# [8] = molecular target: GlcA3S(b1-3)Gal(b1-4)GlcNAc(b1-3)Gal(b1-4)Glc
# Outline: as §1
# [9] = molecular target: GlcNAc(b1-2)Man(a1-3)[GlcNAc(b1-4)][GlcNAc(b1-2)Man(a1-6)]Man(b1-4)GlcNAc(b1-4)[Fuc(a1-6)]GlcNAc
# Outline: as §1
# [10] = molecular target: GlcNAc(b1-3)Gal(b1-4)GlcNAc(b1-3)Gal(b1-4)GlcNAc(b1-2)[GlcNAc(b1-3)Gal(b1-4)GlcNAc(b1-3)Gal(b1-4)GlcNAc(b1-6)]Man(a1-6)[GlcNAc(b1-3)Gal(b1-4)GlcNAc(b1-3)Gal(b1-4)GlcNAc(b1-2)Man(a1-3)]Man(b1-4)GlcNAc(b1-4)[Fuc(a1-6)]GlcNAc
# Outline: as §1
# [11] = molecular target: GlcNAc(b1-3)Gal(b1-4)GlcNAc(b1-3)Gal(b1-4)GlcNAc(b1-3)Gal(b1-4)GlcNAc(b1-2)Man(a1-3)[GlcNAc(b1-3)Gal(b1-4)GlcNAc(b1-3)Gal(b1-4)GlcNAc(b1-3)Gal(b1-4)GlcNAc(b1-2)Man(a1-6)]Man(b1-4)GlcNAc(b1-4)GlcNAc
# Outline: as §1
# [12] = molecular target: GlcNAc(b1-3)Gal(b1-4)GlcNAc(b1-3)Gal(b1-4)GlcNAc(b1-3)Gal(b1-4)GlcNAc(b1-2)[GlcNAc(b1-3)Gal(b1-4)GlcNAc(b1-3)Gal(b1-4)GlcNAc(b1-3)Gal(b1-4)GlcNAc(b1-6)]Man(a1-6)[GlcNAc(b1-3)Gal(b1-4)GlcNAc(b1-3)Gal(b1-4)GlcNAc(b1-3)Gal(b1-4)GlcNAc(b1-2)Man(a1-3)]Man(b1-4)GlcNAc(b1-4)[Fuc(a1-6)]GlcNAc
# Outline: as §1
# [13] = molecular target: GlcNAc(b1-3)Gal(b1-4)GlcNAc(b1-3)Gal(b1-4)GlcNAc(b1-3)Gal(b1-4)GlcNAc(b1-3)Gal(b1-4)GlcNAc(b1-2)Man(a1-3)[GlcNAc(b1-3)Gal(b1-4)GlcNAc(b1-3)Gal(b1-4)GlcNAc(b1-3)Gal(b1-4)GlcNAc(b1-3)Gal(b1-4)GlcNAc(b1-2)Man(a1-6)]Man(b1-4)GlcNAc(b1-4)GlcNAc
# Outline: as §1
# [14] = molecular target: GlcNAc(b1-3)Gal(b1-4)GlcNAc(b1-3)Gal(b1-4)GlcNAc(b1-3)Gal(b1-4)GlcNAc(b1-3)Gal(b1-4)GlcNAc(b1-2)Man(a1-3)[GlcNAc(b1-3)Gal(b1-4)GlcNAc(b1-3)Gal(b1-4)GlcNAc(b1-3)Gal(b1-4)GlcNAc(b1-3)Gal(b1-4)GlcNAc(b1-2)Man(a1-6)]Man(b1-4)GlcNAc(b1-4)[Fuc(a1-6)]GlcNAc
# Outline: as §1
# [15] = molecular target: GlcNAc(b1-3)Gal(b1-4)GlcNAc(b1-3)Gal(b1-4)GlcNAc(b1-3)Gal(b1-4)GlcNAc(b1-3)Gal(b1-4)GlcNAc(b1-2)[GlcNAc(b1-3)Gal(b1-4)GlcNAc(b1-3)Gal(b1-4)GlcNAc(b1-3)Gal(b1-4)GlcNAc(b1-3)Gal(b1-4)GlcNAc(b1-6)]Man(a1-6)[GlcNAc(b1-3)Gal(b1-4)GlcNAc(b1-3)Gal(b1-4)GlcNAc(b1-3)Gal(b1-4)GlcNAc(b1-3)Gal(b1-4)GlcNAc(b1-2)Man(a1-3)]Man(b1-4)GlcNAc(b1-4)[Fuc(a1-6)]GlcNAc
# Outline: as §1
# [16] = molecular target: GlcNAc(b1-3)Gal(b1-4)GlcNAc(b1-6)[Gal(b1-3)]GalNAc
# Outline: as §1
# [17] = molecular target: GlcNAc(b1-4)GlcNAc(b1-4)GlcNAc
# Outline: as §1
# [18] = molecular target: Man(a1-2)Man(a1-6)[Man(a1-3)]Man(a1-6)[Man(a1-2)Man(a1-2)Man(a1-3)]Man
# Outline: as §1
# [19] = molecular target: Man(a1-3)[Man(a1-6)]Man
# Outline: as §1
# [20] = molecular target: Man(a1-3)[Man(a1-6)]Man(a1-6)[Man(a1-2)Man(a1-3)]Man(b1-4)GlcNAc(b1-4)GlcNAc
# Outline: as §1
# [21] = molecular target: Neu5Ac(a2-3)Gal
# Outline: as §1
# [22] = molecular target: Neu5Ac(a2-3)Gal(b1-3)GlcNAc
# Outline: as §1
# [23] = molecular target: Neu5Ac(a2-3)Gal(b1-3)GlcNAc(b1-2)Man(a1-3)[Neu5Ac(a2-3)Gal(b1-3)GlcNAc(b1-2)Man(a1-6)]Man(b1-4)GlcNAc(b1-4)GlcNAc
# Outline: as §1
# [24] = molecular target: Neu5Ac(a2-3)Gal(b1-4)GlcNAc(b1-3)Gal(b1-4)GlcNAc(b1-3)Gal(b1-4)GlcNAc
# Outline: as §1
# [25] = molecular target: Neu5Ac(a2-3)Gal(b1-4)GlcNAc(b1-3)Gal(b1-4)GlcNAc(b1-3)[Neu5Ac(a2-3)Gal(b1-4)GlcNAc(b1-3)Gal(b1-4)GlcNAc(b1-6)]GalNAc
# Outline: as §1
# [26] = molecular target: Neu5Ac(a2-6)Gal(b1-4)GlcNAc(b1-3)GalNAc
# Outline: as §1
# [27] = molecular target: Neu5Ac(a2-6)Gal(b1-4)GlcNAc6S
# Outline: as §1
# [28] = molecular target: Neu5Ac(a2-8)Neu5Ac(a2-3)[GalNAc(b1-4)]Gal(b1-4)Glc
# Outline: as §1
binder,measurement,setting,value
B1,glycan array binding signal (z-score),[1],0.053
same,glycan array binding signal (z-score),[2],-0.22
same,glycan array binding signal (z-score),[3],-0.186
same,glycan array binding signal (z-score),[4],-0.214
same,glycan array binding signal (z-score),[5],-0.259
same,glycan array binding signal (z-score),[6],-0.245
same,glycan array binding signal (z-score),[7],-0.271
same,glycan array binding signal (z-score),[8],-0.198
same,glycan array binding signal (z-score),[9],-0.278
same,glycan array binding signal (z-score),[10],5.44
same,glycan array binding signal (z-score),[11],4.25
same,glycan array binding signal (z-score),[12],4.84
same,glycan array binding signal (z-score),[13],7.01
same,glycan array binding signal (z-score),[14],6.24
same,glycan array binding signal (z-score),[15],6.71
same,glycan array binding signal (z-score),[16],-0.251
same,glycan array binding signal (z-score),[17],-0.255
same,glycan array binding signal (z-score),[18],-0.276
same,glycan array binding signal (z-score),[19],-0.24
same,glycan array binding signal (z-score),[20],-0.246
same,glycan array binding signal (z-score),[21],-0.259
same,glycan array binding signal (z-score),[22],-0.217
same,glycan array binding signal (z-score),[23],0.022
same,glycan array binding signal (z-score),[24],-0.148
same,glycan array binding signal (z-score),[25],-0.255
same,glycan array binding signal (z-score),[26],-0.062
same,glycan array binding signal (z-score),[27],-0.2
same,glycan array binding signal (z-score),[28],-0.268
